DT40 TDP1 no CPT: qHTS for Inhibitors of human tyrosyl-DNA phosphodiesterase 1 (TDP1): qHTS in cells in absence of CPT | DT40 Tdp1-/- hTDP1 cells, no CPT, ATP luminescence, 48 h | Potency, µM (series often up to 46.2 µM), without a hit: top-dose activity change, negative = growth inhibition, hits mostly inhibitors | 15% of 420,000 active | AID 686978, 2013; also: potency is read from the fitted curve at half-maximal effect; nearly all actives have a fitted effect of over 55% in size
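Growth of hTDP1-complemented DT40 Tdp1-knockout cells is measured by ATP luminescence after at least 48 hr compound exposure at 37 °C, with DMSO substituting for the 20 nM CPT used in the parallel screen.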
HT1080 IDH1KD tx: toxicity to HT-1080 IDH1 knockdown cells (counter line); HT-1080 IDH1 knockdown viability, ATP luminescence, 48 h; Potency, µM (titrated, usually from 46.1 µM), without a hit: top-dose activity, negative = toxicity, usual class: cytotoxic; 2% of 360,000 active; AID 686971;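 also: potency is read from the fitted curve at half-maximal effect; 0% = DMSO wells and -100% = cell-free medium wells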
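Knockdown cells (IDH1KD HT-1080) received compounds 2 h after plating at 750 cells/well and were kept 48 h at 37 °C in 5% FBS RPMI. A CellTiter-Glo luminescence read gave % activity for curve fitting.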
HT1080NT lethal: kills 2HG-producing HT-1080-NT fibrosarcoma cells. AID 686970. Potency, µM (highest dose often 46.1 µM), for the others: at the top dose activity, negative = less viability, hits mostly cytotoxic. HT-1080-NT fibrosarcoma viability, CellTiter-Glo ATP luminescence, 48 h. 1.6% of 360,000 active;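 also: NT is the 2HG producing partner of a matched IDH1 knockdown line; potency is read from the fitted curve at half-maximal effect; 0% = DMSO-treated cells and -100% = media-only wells without cells; nearly all actives have a fitted effect of over 55% in size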
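750 cells/well, RPMI + 5% FBS; 2 h settle, compound pin-transfer, 48 h at 37 degrees C. CellTiter-Glo 10 min RT, luminescence. Normalized to DMSO and media-only wells.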
TDP1 cell CPT: growth inhibition of DT40 Tdp1-/-;hTDP1 cells with camptothecin (screen for TDP1 inhibitors); chicken DT40 Tdp1-/-;hTDP1 cells + 20 nM CPT, ATP luminescence, 48 h; Potency, µM (doses to about 46.2 µM), inactives show top-dose activity change, negative = growth inhibition, actives largely listed as inhibitors; 12% of 420,000 active; AID 686979; also: potency is read from the fitted curve at half-maximal effect; nearly all actives have a fitted effect of over 55% in size
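Chicken DT40 Tdp1-/- cells stably complemented with human TDP1 were seeded at 400 cells/well in medium containing 20 nM camptothecin, exposed to pin-transferred compounds, and grown at 37 °C for at least 48 hr. Viability was read as ATP luminescence.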
IL1B secr inh: blocks inflammasome-driven IL-1 beta release | THP-1 LPS/ATP IL-1B secretion, AlphaLISA, 16 h; active compounds read low | activity change, % at 57.5 µM | 4.7% of 360,000 active | AID 743279; in the data active = activity change below about -50%; inconclusive = mostly about -30% to -49%
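Secreted IL-1B measured by AlphaLISA bead assay after 16 h compound exposure of THP-1 cells; compounds (final up to 57.5 uM) added 1 h before LPS (250 ng/mL) and ATP (1.25 mM) stimulation; lower signal means less secretion.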
* hit, by the source's call. This is a sample that favours compounds with a hit; in the whole collection about 19% have one here. Unless noted, calls follow the shape of the dose curve; as a rule, active = well fitted curve in the direction sought with a large enough effect; inconclusive = small, poorly fitted or top-dose-only effect, or another doubt; inactive = no such curve, though single readings can be large; an effect the other way counts as inactive or inconclusive. Unless noted, % is scaled to controls: 0 for no effect and ±100 for the full control effect.

Screening NC(=O)c1ccc[n+]([C@H]2O[C@@H](COP(=O)([O-])OP(=O)(O)OC[C@H]3O[C@@H](n4cnc5c(N)ncnc54)[C@H](O)[C@@H]3O)[C@H](O)[C@@H]2O)c1 returned DT40 TDP1 no CPT inconclusive, HT1080 IDH1KD tx inconclusive, HT1080NT lethal inconclusive, TDP1 cell CPT inconclusive and IL1B secr inh 48.
For COc1cc(NC(=O)c2ccc(-c3cccnc3)c3ccoc23)cc(OC)c1OC the results were DT40 TDP1 no CPT 6.5µM*, HT1080 IDH1KD tx 3%, HT1080NT lethal -14%, TDP1 cell CPT 13µM* and IL1B secr inh 0.
`O=C(Cc1ccc(Cl)cc1)NC1CCCCCC1` gave DT40 TDP1 no CPT 0%, HT1080 IDH1KD tx 9%, HT1080NT lethal 10%, TDP1 cell CPT -13% and IL1B secr inh 1.
O=C(Nc1cccc(Cl)c1)c1ccccc1NC(=O)C1CCCCC1C(=O)O (stereo not given) was read as DT40 TDP1 no CPT -28%, HT1080 IDH1KD tx -3%, HT1080NT lethal -6%, TDP1 cell CPT -6% and IL1B secr inh 5.
COc1ccc(-c2cn3c(n2)sc2cc(C(=O)Nc4ccc(C)c(C)c4)ccc23)cc1 was read as DT40 TDP1 no CPT inconclusive and TDP1 cell CPT -28%.
For CC(NC(=O)c1ccco1)C(=O)N1CCN(c2ccccc2)CC1 (stereo not given) the results were DT40 TDP1 no CPT -15%, HT1080 IDH1KD tx 1%, HT1080NT lethal 0%, TDP1 cell CPT 10% and IL1B secr inh 3.
Screening CN(CC(=O)Nc1cccc(F)c1)CC(=O)N1CCc2ccccc21 returned DT40 TDP1 no CPT -17%, HT1080 IDH1KD tx 1%, HT1080NT lethal 0%, TDP1 cell CPT -11% and IL1B secr inh -1.
Screening Cc1ccc(S(=O)(=O)NC(CC(=O)O)c2cccs2)cc1 (stereo not given) returned DT40 TDP1 no CPT 24%, HT1080 IDH1KD tx 10%, HT1080NT lethal 7%, TDP1 cell CPT -7% and IL1B secr inh 5.
For CC(=O)Nc1c(Br)cc2c(c1Br)C(=O)c1ccccc1-2 the results were DT40 TDP1 no CPT -4%, HT1080 IDH1KD tx 2%, HT1080NT lethal 7%, TDP1 cell CPT -1% and IL1B secr inh 2.
For COc1ccccc1C(C(=O)c1ccccc1)c1ccc2ccccc2c1 (stereo not given) the results were DT40 TDP1 no CPT 16µM*, HT1080 IDH1KD tx -15%, HT1080NT lethal -4%, TDP1 cell CPT inconclusive and IL1B secr inh -71*.
Screening O=C(NCc1ccco1)c1ccc2c(c1)N(Cc1c(F)cccc1Cl)C(=O)c1ccccc1S2 returned DT40 TDP1 no CPT 16µM* and TDP1 cell CPT inconclusive.
CC(=O)c1c(C)n(-c2cccc(Cl)c2)c2ccc(OC(=O)c3ccccc3)cc12 was read as DT40 TDP1 no CPT 29µM* and TDP1 cell CPT inconclusive.
Screening COc1cc2c(cc1OC)C(SC)=NC(C)(C)C2 returned DT40 TDP1 no CPT inconclusive, HT1080 IDH1KD tx inconclusive, HT1080NT lethal inconclusive, TDP1 cell CPT inconclusive and IL1B secr inh -102*.
Screening CCN(CC(=O)NCc1ccc(Cl)cc1)S(=O)(=O)c1ccc(NC(C)=O)cc1 returned DT40 TDP1 no CPT inconclusive, HT1080 IDH1KD tx -1%, HT1080NT lethal -3%, TDP1 cell CPT inconclusive and IL1B secr inh -14.
CN(C)c1ccc(CC(=O)N2CCCCC2c2cc(C(=O)Nc3cccc(C#N)c3)no2)cc1 (stereo not given) was read as DT40 TDP1 no CPT 23µM*, HT1080 IDH1KD tx -4%, HT1080NT lethal 1%, TDP1 cell CPT inconclusive and IL1B secr inh -12.
For Cc1ccc(C)c(NC(=S)c2ccccn2)c1 the results were DT40 TDP1 no CPT 18µM*, HT1080 IDH1KD tx -14%, HT1080NT lethal -1%, TDP1 cell CPT 18µM* and IL1B secr inh -101*.
`OC1COCOC1C(O)C1OCOCC1O` (stereo not given) gave DT40 TDP1 no CPT 4%, HT1080 IDH1KD tx 13%, HT1080NT lethal 21%, TDP1 cell CPT 1% and IL1B secr inh -3.
CC(C)c1ccccc1OCC(O)CN1CCN(S(=O)(=O)c2ccc([N+](=O)[O-])cc2)CC1 (stereo not given) was read as DT40 TDP1 no CPT 8.2µM*, HT1080 IDH1KD tx inconclusive, HT1080NT lethal -29%, TDP1 cell CPT inconclusive and IL1B secr inh -83*.
